PubChem BioAssay AID1053124 (Broad Institute, 2014)
Potency and affinity values are given separately. Unmarked numbers belong to inactive results.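 How the source made its calls: active means cell killing whose fitted half-effect concentration is at most twice the top valid dose tested; inconclusive means flat curve with 30 to 70% killing, or a poor fit; inactive means effect in the rising direction, plus the rest.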

Test: viability loss in A549 lung cells – cell-based, ATP luminescence, cherry-pick, set 2, cytotoxicity control, dose response (AID 1053124);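 further: 0% = neutral control wells and -100% = mitoxantrone 10 µM positive control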
Conditions: ATP luminescence (CellTiter-Glo), 72 h; series mostly up to 26 µM; activity change, negative = cytotoxicity: at the top concentration

SMILES | activity change, negative = cytotoxicity [%]
COc1ccccc1OCc1ccc(C(=O)N(C)c2ccccc2)o1 | -0.768
COCCn1c(=N)c(S(=O)(=O)c2ccc(F)cc2)cc2c(=O)n3ccccc3nc21 | 1.86
Cc1ccc(NC(=O)Nc2ccnc(-c3cccnc3)n2)cc1 | -21.1
Cc1cc(C)nc(SCC(=O)Nc2ccc(S(=O)(=O)Nc3onc(C)c3C)cc2)n1 | 2.09
Cc1cccn2c(=O)c(/C=C(\C#N)C(N)=O)c(Oc3ccccc3)nc12 | 6.25
O=C(C1=NN(c2ccccc2)C2C(=O)N(c3ccccc3)C(=O)C12)c1ccccc1 (stereo not given) | 7.8
N#Cc1c(NCCCO)nc(NCc2ccccc2)c2c1CCN(Cc1ccccc1)C2 | 0.764
COc1cc(C(c2c(C(=O)O)[nH]c3ccccc23)c2c(C(=O)O)[nH]c3ccccc23)ccc1OCc1ccccc1 | 2.4
O=c1oc2c(CN3CCCCC3)c(O)ccc2cc1-c1nc2ccccc2[nH]1 | -7.2
CCN(CC)c1ccc2cc(C#N)c(=O)oc2c1 | -3.09
N=c1oc2cc(O)ccc2cc1C(=O)Nc1nc2ccccc2s1 | -10.5
CCN(CC)CCN1C2=C(C(=O)CC(C)(C)C2)C(c2cccc(F)c2)C2=C1CC(C)(C)CC2=O | -12.3
CC/C(C)=N\Nc1nc(-c2cc3cc(OC)ccc3oc2=O)cs1 | -4.33
CCCn1c(=N)c(S(=O)(=O)c2ccccc2)cc2c(=O)n3ccccc3nc21 | -7.19
O=C(/C=C/c1ccccc1)C1=C(O)C(=O)N(CCO)C1c1ccc2c(c1)OCO2 (stereo not given) | -9.53
Cc1ccc(C(=O)OCC(=O)Nc2c(C)nn(-c3ccccc3)c2C)c(O)c1 | -3.16
CC1=C(C(=O)N2CCN(c3cc(C)ccc3C)CC2)C2(CCCCC2)OC1=O | -8.35
O=c1oc2c(CN3CCN(CCO)CC3)c(O)ccc2cc1-c1ccccn1 | 6.89
C[C@H](NC(=O)c1nc[nH]c1C(=O)N[C@@H](Cc1ccccc1)C(=O)OC(C)(C)C)C(=O)OCc1ccccc1 | -5.37
COc1ccc(CNC(=O)c2sc(=O)n(Cc3ccc(C)cc3)c2C)cc1OC | -9.36

SMILES | activity change, negative = cytotoxicity [%]
Cc1cc2cc(CNC(=O)c3ccco3)ccc2n1C | -11
Cc1c(C(=O)NCc2ccc3c(c2)OCCO3)sc(=O)n1Cc1ccccc1F | -0.515
Cc1noc(C)c1S(=O)(=O)N(CC(=O)N1CCCCCC1)c1ccc(C(C)C)cc1 | -14.1
CCOc1ccc2nc(NCCNC(=O)CC)c(C#N)cc2c1 | -8.92
O=C(O)c1cccc(Nc2nc(-c3cc4ccccc4oc3=O)cs2)c1 | -7.33
CC(C)c1ccc(/C=C2\Oc3c(ccc(O)c3CN3CCN(C)CC3)C2=O)cc1 | -2.02
Cn1c2ccccc2c(=O)c2ccc(F)cc21 | -4.71
CCc1nc2ccc(C(=O)NCCc3c[nH]c4ccccc34)cn2c1N(C=O)CCC(C)C | -8.29
CCN(c1ccccc1)S(=O)(=O)c1ccc(OC)c(NC(=O)CN(C)C)c1 | -8.81
O=C(O)c1ccc(-c2ccc(/C=C3\NC(=O)N(Cc4ccc(Cl)cc4)C3=O)o2)cc1 | -1.62
Cc1cccn2c(=O)c3cc(C(N)=S)c(=N)n(CCCN4CCOCC4)c3nc12 | 2.11
CCCCn1nc(NC(=O)c2cccs2)c2cc3cc(OC)ccc3nc21 | -4.77
O=C1CCc2cc(S(=O)(=O)NC(Cc3ccccc3)C(=O)NCCC3=CCCCC3)ccc2N1 (stereo not given) | 8.84
CCCN1CCN(C(=O)c2ccc(CS(=O)c3ccc(Br)cc3)o2)CC1 (stereo not given) | -6.12
COc1ccc(CCN=C(N)NS(=O)(=O)c2ccc(F)cc2)cc1 | -7.67
COc1ccc(C(=O)Oc2cc(N)n(S(=O)(=O)c3ccccc3)n2)cc1 | 7.59
CCOC(=O)c1oc2c(CN3CCN(CCO)CC3)c(O)c(CC)cc2c(=O)c1-c1nc2ccccc2s1 | -9.72
CC(C)(C)[C@H]1CCC(=O)N([C@H](CSc2ccccc2)Cc2ccccc2)CC1 | -13.4
Cc1c(C=O)c2ccccn2c1C(=O)c1cccs1 | 3.67
O=c1oc2cc(O)ccc2cc1S(=O)(=O)c1ccccc1 | -15
